Experimental data as given in PubChem BioAssay AID463195 (Sanford-Burnham Center for Chemical Genomics, 2010).
Hit rate of the full screen: of about 330,000 compounds, about 4,600 (1.4%) were called active. The full list was thinned out, with actives kept by preference. Values without a mark were called inactive.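 How the source made its calls: active means inhibition of 40% or more at the single tested concentration; inactive means the rest.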

test: wild-type TIM10 yeast growth inhibition – luminescence, uHTS, counter-screen for tim10-1 yeast inhibitor project, primary screen (AID 463195);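 further: wild-type TIM10 isogenic control strain grown at permissive 25 °C; 0% = DMSO yeast wells and 100% = minimal medium wells without yeast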; conditions: S. cerevisiae TIM10 strain growth, BacTiter-Glo luminescence, 24 h; at 10 µM; active compounds read high

Question: With COc1cc(SC)ccc1C(=O)NNC(=O)C1COc2ccccc2O1 (centres undefined) as the compound, how does the inhibition read?
Answer: -2.79%

Question: With Cc1nc(NNC(=O)c2ccccc2)cc(-c2ccccc2)n1 as the compound, how does the inhibition read?
Answer: 10.7%

Question: Which inhibition does the source give for COc1ccccc1Oc1ccc(N2CC(C(=O)OCC(=O)c3ccc(F)cc3)CC2=O)cc1 (centres undefined) here?
Answer: 19.9%

Question: For CCOc1cc(-c2cc(-c3ccc(OC)cc3)nc(N)c2C#N)ccc1O, which inhibition is on record?
Answer: 34%

Question: Which inhibition does the source give for CC(=O)N1c2ccccc2N(Cc2ccc([N+](=O)[O-])cc2)C(=O)C1(C)C here?
Answer: 27.8%

Question: For Oc1ccccc1C1=NN(c2ccccc2)C(c2ccccc2)C1 (centres undefined), which inhibition is on record?
Answer: 49% (active)

Question: With CCN(Cc1nc2ccccc2c(=O)[nH]1)Cc1cc(=O)oc2cc(C)c(C)cc12 as the compound, how does the inhibition read?
Answer: -2.16%

Question: With CCOC(=O)CSc1nc2ccc(C)cc2n2cnnc12 as the compound, how does the inhibition read?
Answer: 3.21%

Question: For CCN(Cc1ccccc1)S(=O)(=O)c1cc2c3c(c1)CCN3C(=O)CC2, which inhibition is on record?
Answer: -18.1%

Question: For S=C(NNC(=S)NC1CC2C=CC1C2)NC1CC2C=CC1C2 (centres undefined), which inhibition is on record?
Answer: 11.5%

Question: For COc1ccc(OCc2cc(C(=O)N3CCCC3)no2)c2ccccc12, which inhibition is on record?
Answer: -11.8%

Question: With O=C(NCc1ccco1)c1cc2sccc2n1Cc1ccc(F)cc1 as the compound, how does the inhibition read?
Answer: 46.4% (active)

Question: Which inhibition does the source give for CC1CCCCC12NC(=O)N(CC(=O)OCc1c(F)cccc1Cl)C2=O (centres undefined) here?
Answer: 1.25%

Question: For O=C(NCc1ccc2c(c1)OCO2)c1sccc1Br, which inhibition is on record?
Answer: 9.81%

Question: For COc1ccc(N2CC(C(=O)NCCS(=O)(=O)N3CCN(c4ccccc4)CC3)CC2=O)cc1 (centres undefined), which inhibition is on record?
Answer: -13.2%

Question: With O=C(Nc1cccc(Cl)c1)OCc1ccccn1 as the compound, how does the inhibition read?
Answer: 47.9% (active)

Question: With Cc1cc(C)c([N+](=O)[O-])cc1-c1ccc(/C=N/NC(=O)c2nonc2N)o1 as the compound, how does the inhibition read?
Answer: -9.15%

Question: For COc1cc(/C=N/NC(=O)c2cccnc2)ccc1OC(=O)c1cccc(Br)c1, which inhibition is on record?
Answer: 14.7%

Question: Which inhibition does the source give for COc1ccc(C(=O)Nc2cc(C)c(NC(=O)c3ccccc3OC)cn2)cc1 here?
Answer: 14.6%

Question: Which inhibition does the source give for CC(/C=N/NC(=O)c1cc(-c2ccc3ccccc3c2)n[nH]1)=C\c1ccco1 here?
Answer: 45.8% (active)

Question: For COc1ccc(N2CCN(C(=O)CCSCc3ccccc3F)CC2)cc1, which inhibition is on record?
Answer: 27.5%

Question: Which inhibition does the source give for Cc1ccccc1N1CCN(C2CCCN(C(=O)c3ocnc3C)C2)CC1 (centres undefined) here?
Answer: -0.332%

Question: Which inhibition does the source give for Cc1cccc(OCC(=O)Nc2ccc(NC(=O)c3ccco3)c(C)c2)c1 here?
Answer: -8.94%

Question: For O=C(NCc1cccnc1)c1cnc2ccccc2n1, which inhibition is on record?
Answer: 3.89%

Question: With Cc1ccccc1C(=O)NC(=S)Nc1ccc(N2CCN(C(=O)c3ccccc3)CC2)cc1 as the compound, how does the inhibition read?
Answer: -9.29%

Question: Which inhibition does the source give for CCN(/N=C/c1ccccc1)c1cc(=O)n(C)c(=O)[nH]1 here?
Answer: 19.2%

Question: Which inhibition does the source give for O=C1NC(Nc2nc3ccccc3s2)(C(F)(F)F)C(=O)N1C1CCCCC1 (centres undefined) here?
Answer: 52.6% (active)

Question: With COc1ccccc1C1=CC(=O)C[C@H](c2ccc(F)cc2)C1 as the compound, how does the inhibition read?
Answer: -15.1%

Question: With O=C(Nc1ccccc1Cl)/C(Cl)=C(\Cl)S(=O)c1ccccc1 (centres undefined) as the compound, how does the inhibition read?
Answer: 86.7% (active)

Question: Which inhibition does the source give for O=C(Nc1cc(S(=O)(=O)Nc2ccc(Cl)cc2)ccc1O)c1ccc(F)cc1F here?
Answer: -2.9%

Question: With Cc1ccc(C)c(NC2=NCC(=O)N2c2ccc3c(c2)OCCO3)c1 as the compound, how does the inhibition read?
Answer: 2.39%

Question: Which inhibition does the source give for CCO[C@@H]1OC(C(N)=O)=C[C@H](c2ccc(Br)cc2)[C@H]1CCCO here?
Answer: -4.73%

Question: Which inhibition does the source give for CC1CCCCC1NC(=O)/C(C#N)=C/C=C/c1ccccc1[N+](=O)[O-] (centres undefined) here?
Answer: 47.3% (active)

Question: For Cc1cc(C)cc(NC(=O)Cn2cnc3c(nnn3Cc3ccc(F)cc3)c2=O)c1, which inhibition is on record?
Answer: -9.34%
